IL1B secr inh: blocks inflammasome-driven IL-1 beta release; THP-1 LPS/ATP IL-1B secretion, AlphaLISA, 16 h; active compounds read low; activity change, % at 57.5 µM; hit rate 4.7% among 360,000; in the data active = activity change below about -50%; inconclusive = mostly about -30% to -49%; also: % is scaled to controls: 0 for no effect and ±100 for the full control effect
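THP-1 cells pretreated 1 hr with compounds (up to 57.5 uM final), then stimulated with LPS (250 ng/mL final) plus ATP (1.25 mM final); secreted IL-1B measured by AlphaLISA after 16 hr, decreased signal indicating inhibition.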
HT1080-NT tox: kills 2HG-producing HT-1080-NT fibrosarcoma cells. HT-1080-NT fibrosarcoma viability, CellTiter-Glo ATP luminescence, 48 h. Potency, µM (top dose mostly 46.1 µM), without a hit: at the highest dose activity, negative = less viability, most hits filed as cytotoxic. hit rate 1.6% among 360,000. AID 686970;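 also: NT is the 2HG producing partner of a matched IDH1 knockdown line; potency is read from the fitted curve at half-maximal effect; 0% = DMSO-treated cells and -100% = media-only wells without cells; nearly all actives have a fitted effect of over 55% in size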
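Viability by CellTiter-Glo luminescence after 48 h compound exposure at 37C of HT-1080-NT cells (750/well, RPMI, 5% FBS). % activity scaled between DMSO wells and medium-only wells, then curve-fitted and categorized by curve class.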
TGFb SMAD3 inh: blocks TGF-b signaling; AID 588855; hit rate 1.2% among 410,000; HepG2 CAGA-GFP TGF-b/SMAD3 reporter, GFP fluorescence, 18 h; TGF-beta stimulated, 500 pg/mL final; Potency, µM (titrated, usually from 46.1 µM), inactives show at the top dose activity, negative = inhibition, most hits filed as inhibitors; also: potency is read from the fitted curve at half-maximal effect; % is scaled to controls: 0 for no effect and ±100 for the full control effect; nearly all actives have a fitted effect of over 65% in size
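Per well, imaged GFP fluorescence of HEPG2 CAGA-GFP cells gives the signal; cells get compound, then TGF-beta (500 pg/mL final), 18 h at 37 degrees C; %Activity versus -TGF-beta and +DMSO controls.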
Giardia kill: Giardia lamblia killing. AID 540267. Giardia lamblia trophozoite viability. activity change, % at 7.66 µM, hits read low. hit rate 0.15% among 340,000; in the data active = activity change below about -80%; inconclusive = between about -30% and that limit;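 also: parasites exposed to compound for two days anaerobically before the ATP read; % is scaled to controls: 0 for no effect and ±100 for the full control effect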
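Trophozoite viability was measured as ATP-dependent luminescence, read 15-30 min after reagent addition. Before that, parasites at 100 cells/well were exposed to compounds for 48 h, anaerobically, at 37 deg C.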
HT1080 IDH1KD tx: kills HT-1080 cells with IDH1 knockdown | HT-1080 IDH1 knockdown viability, ATP luminescence, 48 h | AID 686971 | Potency, µM (top dose mostly 46.1 µM), without a hit: at the highest dose activity, negative = toxicity, most hits filed as cytotoxic | hit rate 2% among 360,000;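 also: potency is read from the fitted curve at half-maximal effect; 0% = DMSO wells and -100% = cell-free medium wells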
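CellTiter-Glo luminescence after 48 h compound exposure at 37 degrees C of IDH1-knockdown HT-1080 cells in 5% FBS RPMI. %Activity scaled between DMSO wells and cell-free media wells, with curves fitted and assigned curve classes.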
HepG2 viability: counter-screen for TGF-b inhibitors: cytotoxicity in HepG2 cells | HepG2 CAGA-GFP viability, ATP luminescence, 18 h | Potency, µM (doses to about 46.1 µM), inactives show at the highest dose activity change, negative = cytotoxicity, hits mostly cytotoxic | hit rate 0.76% among 410,000; also: potency is read from the fitted curve at half-maximal effect
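CellTiter-Glo luminescence gave cytotoxicity after 18 hours at 37 degrees C. The cells were HepG2 CAGA-GFP in 1% FBS DMEM, stimulated with 500 pg/mL TGF-beta after compound addition. %Activity was normalised to no-cell wells (complete cell-killing) and DMSO (no toxicity), and curves were fitted and classified.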
Starred values were filed as active, the others as inactive; [ ] = another dose, or the depositor's remark. In the library only some 6.5% were active in any assay of this set; here they are far more common. Unless noted, calls follow the shape of the dose curve; as a rule, active = well fitted curve in the direction sought with a large enough effect; inconclusive = small, poorly fitted or top-dose-only effect, or another doubt; inactive = no such curve, though single readings can be large; an effect the other way counts as inactive or inconclusive.

What do the screens show for `Cc1cc(O)cc2c1C1CCC3(C)C(O)CCC3C1C=C2` (stereo unspecified)?
IL1B secr inh: -14; HT1080-NT tox: inconclusive; TGFb SMAD3 inh: 39%; Giardia kill: -3; HT1080 IDH1KD tx: 18µM*; HepG2 viability: 2%

Results for Cc1cc2c([nH]c3ccccc32)c2c1OC(C)(C)C=C2 ?
IL1B secr inh: -2; HT1080-NT tox: 2%; TGFb SMAD3 inh: inconclusive; Giardia kill: 15; HT1080 IDH1KD tx: -6%; HepG2 viability: -61%

Results for CC(NCC(O)COc1ccc2ccccc2c1)c1ccccc1 (stereo unspecified) ?
IL1B secr inh: -94*; HT1080-NT tox: 18µM*; TGFb SMAD3 inh: inconclusive; Giardia kill: -21; HT1080 IDH1KD tx: 13µM*; HepG2 viability: 11µM*

Results for COc1ccccc1CN1C2CCCC1CC(NC(=O)/C=C/c1ccccc1)C2 (stereo unspecified) ?
IL1B secr inh: -77*; HT1080-NT tox: -15%; TGFb SMAD3 inh: -24%; Giardia kill: -13; HT1080 IDH1KD tx: -25%; HepG2 viability: -22%

How did O=C(COc1ccccc1)NC(=S)N1CCc2ccccc21 do in these assays?
IL1B secr inh: 15; HT1080-NT tox: -1%; TGFb SMAD3 inh: 5%; Giardia kill: 10; HT1080 IDH1KD tx: 3%; HepG2 viability: -1%

How did NC(=O)C1CCN(CC(=O)Nc2ccccc2C(=O)NC2CC2)CC1 do in these assays?
IL1B secr inh: 5; HT1080-NT tox: 11%; TGFb SMAD3 inh: 0%; Giardia kill: 26; HT1080 IDH1KD tx: 8%; HepG2 viability: 12%

How did CC1=CCC2C(=O)N(c3cccc(C(=O)NCc4ccccc4)c3)C(=O)C2C1 (stereo unspecified) do in these assays?
IL1B secr inh: 16; HT1080-NT tox: 10%; TGFb SMAD3 inh: 0%; Giardia kill: 3; HT1080 IDH1KD tx: 7%; HepG2 viability: -4%

Results for Cc1ccc(NC(=O)COc2ccc(Cl)cc2Cl)cc1S(=O)(=O)N1CCOCC1 ?
IL1B secr inh: -57*; HT1080-NT tox: -9%; TGFb SMAD3 inh: -9%; Giardia kill: -11; HT1080 IDH1KD tx: -22%; HepG2 viability: -21%

How did Cc1cccc(Sc2c(C=O)c3ccccc3n2C)c1 do in these assays?
IL1B secr inh: -14; HT1080-NT tox: inconclusive; TGFb SMAD3 inh: 1%; Giardia kill: inconclusive; HT1080 IDH1KD tx: inconclusive; HepG2 viability: 3%

How did CCOc1ccc(Nc2nc(C)c(NC(=O)c3ccc(C)cc3)c(Nc3ccc(OCC)cc3)n2)cc1 do in these assays?
TGFb SMAD3 inh: inconclusive; HepG2 viability: -16%

What do the screens show for `COc1ccc(-n2nc(C(=O)NCC(=O)N3CCN(c4ccccc4)CC3)c3ccccc3c2=O)c(OC)c1`?
IL1B secr inh: -1; HT1080-NT tox: 5%; TGFb SMAD3 inh: -5%; Giardia kill: inconclusive; HT1080 IDH1KD tx: 2%; HepG2 viability: -2%

How did CN(C)c1ccc(/C=C(\C#N)c2ccccc2)cc1 do in these assays?
IL1B secr inh: 14; HT1080-NT tox: 12µM*; TGFb SMAD3 inh: -23%; Giardia kill: -10; HT1080 IDH1KD tx: 10µM*; HepG2 viability: -8%

What do the screens show for `CS(=O)(=O)N1CCN(c2nnc(-c3ccccc3)c3ccccc23)CC1`?
IL1B secr inh: -61*; HT1080-NT tox: 0%; TGFb SMAD3 inh: -2%; Giardia kill: 32; HT1080 IDH1KD tx: -9%; HepG2 viability: -15%

How did O=C(Nc1cnn(Cc2ccc(Cl)cc2Cl)c1)c1cc(-c2cccs2)on1 do in these assays?
IL1B secr inh: 0; HT1080-NT tox: -1%; TGFb SMAD3 inh: inconclusive; Giardia kill: 11; HT1080 IDH1KD tx: -28%; HepG2 viability: -32%

What do the screens show for `Cc1cc(C)cc(NS(=O)(=O)c2ccc3[nH]cc(C(=O)N4CCc5ccccc54)c(=O)c3c2)c1`?
IL1B secr inh: 0; HT1080-NT tox: 23µM*; TGFb SMAD3 inh: -13%; Giardia kill: 9; HT1080 IDH1KD tx: 23µM*; HepG2 viability: 1%

What do the screens show for `Clc1cccc(CSc2nnc([C@@H]3CCCN3)o2)c1`?
IL1B secr inh: 0; HT1080-NT tox: -4%; TGFb SMAD3 inh: -3%; Giardia kill: -1; HT1080 IDH1KD tx: -14%; HepG2 viability: -23%

Results for O=C(CCN1CCN(c2ccccc2)CC1)c1ccc(Cl)cc1 ?
IL1B secr inh: -7; HT1080-NT tox: -8%; TGFb SMAD3 inh: inconclusive; Giardia kill: -17; HT1080 IDH1KD tx: -7%; HepG2 viability: -91%

What do the screens show for `C=CCOc1ccc(Br)cc1CNCCO`?
IL1B secr inh: -55*; HT1080-NT tox: 22%; TGFb SMAD3 inh: -11%; Giardia kill: -10; HT1080 IDH1KD tx: 13%; HepG2 viability: -17%

How did CC(C)CCNc1nc(N)c([N+](=O)[O-])c(NCCO)n1 do in these assays?
IL1B secr inh: 10; HT1080-NT tox: -2%; TGFb SMAD3 inh: -5%; Giardia kill: 10; HT1080 IDH1KD tx: -21%; HepG2 viability: -53%

How did CCCCC[C@@H](C)N1C[C@@H](COCc2ccccc2)Oc2cc(N3CC[C@@H](N(C)C)C3)ccc2S1(=O)=O do in these assays?
IL1B secr inh: -89*; HT1080-NT tox: 21µM*; HT1080 IDH1KD tx: 18µM*

What do the screens show for `O=C(NCCc1ccccc1)NC1CCCCC1`?
IL1B secr inh: -13; HT1080-NT tox: -3%; TGFb SMAD3 inh: 18%; Giardia kill: 2; HT1080 IDH1KD tx: -4%; HepG2 viability: 1%

Results for Cc1ccc(NC(=O)c2cc(S(=O)(=O)NC3CCCCCC3)ccc2F)cc1F ?
TGFb SMAD3 inh: inconclusive; HepG2 viability: 13µM*

How did CC1CCN(CCCNC(=O)c2ccc(CS(=O)(=O)Cc3ccc(Cl)cc3)o2)CC1 do in these assays?
IL1B secr inh: -7; HT1080-NT tox: -4%; TGFb SMAD3 inh: -2%; Giardia kill: -2; HT1080 IDH1KD tx: -1%; HepG2 viability: -13%

Results for Cc1cc(N/N=C/c2cccc(Cl)c2)nc(NCc2ccccc2)n1 ?
IL1B secr inh: -77*; HT1080-NT tox: inconclusive; TGFb SMAD3 inh: 20µM*; Giardia kill: 13; HT1080 IDH1KD tx: inconclusive; HepG2 viability: 10µM*

Results for CCCCc1ccc(NC(=O)CC(C)(C)C)cc1 ?
IL1B secr inh: -76*; HT1080-NT tox: inconclusive; TGFb SMAD3 inh: 14%; Giardia kill: -6; HT1080 IDH1KD tx: -29%; HepG2 viability: 0%

Results for COc1ccc(C2=NN(C(=O)c3cccs3)C(O)(C(F)(F)F)C2)cc1 (stereo unspecified) ?
IL1B secr inh: -52*; HT1080-NT tox: -18%; TGFb SMAD3 inh: inconclusive; Giardia kill: 2; HT1080 IDH1KD tx: -25%; HepG2 viability: -13%

Bioassay records (PubChem BioAssay)
